We go through 34 molecules from PubChem BioAssay (NCATS).

Experiment [1] in a line: A High-Content qHTS Against Drug Library for the Identification of Small Molecules that Inhibit DYT1 Early Onset Primary Dystonia-Associated Cell Pathology (AID 1645839; calls by dose curve; note: series mostly up to about 46 µM). The essentials: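 Readout: %pathology, the punctate EGFP-TorsinA distribution from imaging, as the primary channel and cell count as the toxicity counterscreen. HEK293 Flp-In cells expressing delE TorsinA were induced with tetracycline and treated with compound for 48 h.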

Experiment [2] deals with Cytochrome P450 2D6 (Homo sapiens) (UniProt P10635). The experiment is described as follows: Cytochrome P450 family 2 subfamily D member 6 (CYP2D6) small molecule antagonists: luciferase biochemical (cell-free) qHTS assay (AID 1645840). For activity change, negative = inhibition: series mostly up to about 57 µM; % is set by controls: 0 for no effect and ±100 for the full control effect. Note: nearly all actives have a fitted effect of over 55% in size. Note: potency is the fitted concentration of half-maximal effect. In a few lines: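 P450-Glo luminescent screen: recombinant CYP2D6 enzyme–proluciferin substrate mix preincubated with compound 10 min at room temperature, then NADPH regeneration added for 1 h at room temperature. Detection reagent added for 20 min; luciferin light read as relative luminescence units.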

In experiment [3] the target is Cytochrome P450 2C9 (Homo sapiens) (UniProt P11712). Description: Cytochrome P450 family 2 subfamily C member 9 (CYP2C9) small molecule antagonists: luciferase biochemical (cell-free) qHTS assay (AID 1645842). For activity change, negative = inhibition: series mostly up to about 57 µM; % is set by controls: 0 for no effect and ±100 for the full control effect. Note: nearly all actives have a fitted effect of over 55% in size. Note: potency is the fitted concentration of half-maximal effect. In a few lines:
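Luminescence, after 20 min with luciferin detection reagent, reflected CYP2C9 turnover during a 1 h NADPH-driven reaction at 37C. Enzyme-substrate mix contained 0.4% bovine serum albumin and was preincubated with compound 10 min at room temperature.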

Experiment [4] has as its target Papain (Carica papaya) (UniProt P00784). The experiment is described as follows: Primary qHTS assay for inhibitors of the protease papain (AID 1645873; active = well fitted curve in the direction sought with a large enough effect; an effect the other way counts as inactive or inconclusive;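 note: papain turnover of Z-FR-AMC read as the AMC fluorescence gain over 10 min; series mostly up to about 50 µM; % is set by controls: 0 for no effect and ±100 for the full control effect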).
Experiment [5] in a line: Primary qHTS for inhibitors of nuclear receptor binding SET domain protein 2 (NSD2) in an isogenic RCH-ACV NSD2 p.E1099K mutant (9B) (AID 1645876; active = well fitted curve in the direction sought with a large enough effect; an effect the other way counts as inactive or inconclusive; note: nearly all actives have a fitted effect of over 70% in size; note: potency is the fitted concentration of half-maximal effect; for activity change, negative = viability loss: % is set by controls: 0 for no effect and ±100 for the full control effect).
Experiment [6] is described as follows: Primary qHTS for inhibitors of nuclear receptor binding SET domain protein 2 (NSD2) in an RCH-ACV wild type WT cells (2C) (AID 1645877; active = well fitted curve in the direction sought with a large enough effect; an effect the other way counts as inactive or inconclusive; note: nearly all actives have a fitted effect of over 70% in size).
Experiment [7] has as its target Cytochrome P450 3A4 (Homo sapiens) (UniProt P08684). Description: Cytochrome P450 family 3 subfamily A member 4 (CYP3A4) small molecule antagonists: luciferase qHTS assay (AID 1645841). Note: nearly all actives have a fitted effect of over 45% in size. The essentials:
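P450-Glo CYP3A4 enzyme with proluciferin substrate was preincubated with DMSO-dissolved compounds for 10 min at room temperature. NADPH regeneration solution started a 1 h reaction. Detection reagent stopped it, and luminescence was read after 20 min.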

For experiment [8], the target named is N-terminal Xaa-Pro-Lys N-methyltransferase 1 (Homo sapiens) (UniProt Q9BV86). Description: Confirmatory qHTS for Inhibitors of N-terminal methyltransferase 1 (NTMT1): MTaseGlo Assay (AID 1645874; active = well fitted curve in the direction sought with a large enough effect; an effect the other way counts as inactive or inconclusive; note: potency is the fitted concentration of half-maximal effect; nearly all actives have a fitted effect of over 65% in size). The following applies: NTMT1 enzyme, MTase-Glo SAH luminescence. The essentials: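 Luminescent MTase-Glo read-out of SAH. 125 nM NTMT1, 100 uM SAM, 1 uM SPKRIA substrate, 30 min RT reaction after 15 min compound preincubation. Normalized to no-enzyme and DMSO controls; Hill fit.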

Results filed as inconclusive are left out. Values without a mark were called inactive. Calls of active or inactive are those of the source. Unless noted, calls come from the whole dose curve; as a rule, active = well fitted curve in the direction sought with a large enough effect in the repeat runs; inconclusive = weak or mixed curves; inactive = no such curve, though single readings can be large; an effect the other way counts as inactive or inconclusive.

Sequence of Cytochrome P450 3A4 (Homo sapiens) (P08684 whole entry, looked up): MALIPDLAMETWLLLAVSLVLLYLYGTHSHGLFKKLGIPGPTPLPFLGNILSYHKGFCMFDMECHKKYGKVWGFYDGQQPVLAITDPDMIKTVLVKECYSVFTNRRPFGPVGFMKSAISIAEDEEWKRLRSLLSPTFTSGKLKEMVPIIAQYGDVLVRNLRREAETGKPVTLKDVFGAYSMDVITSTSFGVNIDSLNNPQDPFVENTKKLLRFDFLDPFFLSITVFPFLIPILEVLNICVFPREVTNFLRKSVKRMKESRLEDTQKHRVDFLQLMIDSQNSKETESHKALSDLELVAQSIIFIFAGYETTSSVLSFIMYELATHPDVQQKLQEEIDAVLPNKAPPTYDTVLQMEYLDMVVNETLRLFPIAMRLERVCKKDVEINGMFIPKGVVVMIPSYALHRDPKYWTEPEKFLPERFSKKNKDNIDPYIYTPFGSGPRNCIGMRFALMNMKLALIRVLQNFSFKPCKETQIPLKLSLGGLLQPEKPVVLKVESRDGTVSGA
Sequence of Cytochrome P450 2D6 (Homo sapiens) (P10635 whole entry, looked up): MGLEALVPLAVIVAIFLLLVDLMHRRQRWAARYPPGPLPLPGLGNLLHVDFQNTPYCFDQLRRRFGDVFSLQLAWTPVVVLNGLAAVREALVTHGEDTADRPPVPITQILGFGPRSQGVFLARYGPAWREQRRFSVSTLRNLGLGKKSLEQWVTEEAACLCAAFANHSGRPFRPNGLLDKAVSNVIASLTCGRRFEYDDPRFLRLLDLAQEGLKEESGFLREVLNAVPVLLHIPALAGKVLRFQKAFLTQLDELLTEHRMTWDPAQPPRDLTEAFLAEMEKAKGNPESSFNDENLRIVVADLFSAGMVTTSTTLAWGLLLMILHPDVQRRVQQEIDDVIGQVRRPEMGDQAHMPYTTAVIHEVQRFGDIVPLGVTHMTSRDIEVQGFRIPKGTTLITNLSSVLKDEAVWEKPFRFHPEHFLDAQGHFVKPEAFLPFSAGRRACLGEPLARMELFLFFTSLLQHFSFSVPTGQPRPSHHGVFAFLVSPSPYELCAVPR
Sequence of Cytochrome P450 2C9 (Homo sapiens) (P11712 whole entry, looked up): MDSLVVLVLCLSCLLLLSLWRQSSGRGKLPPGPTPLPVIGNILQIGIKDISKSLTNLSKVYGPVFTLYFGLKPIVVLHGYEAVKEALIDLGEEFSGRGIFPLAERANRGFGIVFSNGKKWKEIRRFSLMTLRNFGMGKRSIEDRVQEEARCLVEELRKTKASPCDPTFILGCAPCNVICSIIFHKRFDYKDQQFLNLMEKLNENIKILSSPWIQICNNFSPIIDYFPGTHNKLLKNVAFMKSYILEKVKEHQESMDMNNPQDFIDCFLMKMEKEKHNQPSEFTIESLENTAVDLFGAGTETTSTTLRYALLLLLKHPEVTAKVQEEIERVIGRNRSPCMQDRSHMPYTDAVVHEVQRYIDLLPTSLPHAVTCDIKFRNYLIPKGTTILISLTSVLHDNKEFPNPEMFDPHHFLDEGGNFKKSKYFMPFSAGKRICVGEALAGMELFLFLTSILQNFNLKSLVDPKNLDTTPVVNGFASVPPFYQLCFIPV
Sequence of Papain (Carica papaya) (P00784 whole entry, looked up, the tested form may be a part): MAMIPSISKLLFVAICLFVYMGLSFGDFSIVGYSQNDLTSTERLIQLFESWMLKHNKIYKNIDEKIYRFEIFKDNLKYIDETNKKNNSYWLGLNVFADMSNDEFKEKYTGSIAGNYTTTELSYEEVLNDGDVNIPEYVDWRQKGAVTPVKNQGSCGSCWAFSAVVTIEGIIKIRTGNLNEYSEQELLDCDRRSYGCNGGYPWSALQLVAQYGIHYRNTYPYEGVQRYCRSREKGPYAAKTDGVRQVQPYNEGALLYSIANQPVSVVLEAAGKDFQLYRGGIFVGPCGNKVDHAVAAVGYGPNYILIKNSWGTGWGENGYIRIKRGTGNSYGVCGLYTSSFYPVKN
Sequence of N-terminal Xaa-Pro-Lys N-methyltransferase 1 (Homo sapiens) (Q9BV86 whole entry, looked up): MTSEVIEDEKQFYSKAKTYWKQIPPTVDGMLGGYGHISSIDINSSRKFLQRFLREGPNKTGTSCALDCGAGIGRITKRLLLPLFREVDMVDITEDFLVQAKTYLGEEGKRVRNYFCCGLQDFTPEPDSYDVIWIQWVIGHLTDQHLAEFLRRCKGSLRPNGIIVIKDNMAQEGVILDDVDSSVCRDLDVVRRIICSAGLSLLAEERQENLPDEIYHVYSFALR

On to `C[C@](N)(Cc1ccc(O)cc1)C(=O)O`, for which, in experiment [1], the % pathology change, negative = correction was 14.7% [at 4.63 µM]. Further, the activity change, negative = inhibition in experiment [2] was 8.94% [at 4.83 µM]; in experiment [3], 1.65% [at 4.83 µM]. Also, in experiment [4], the Potency result was “inactive”. Besides, the activity change, negative = viability loss in experiment [5] was -3.71% [at 4.96 µM]. For the same molecule, the outcome in experiment [6] was “inactive [at 4.96 µM]”.
Turning to `NC(CSCC(=O)O)C(=O)O` (centres undefined), the Potency entry in experiment [1], in experiment [2] and in experiment [3] was “inactive” in each case.
For the molecule `O=C1NC(=O)[C@@]2(CCOc3ccc(F)cc32)N1`, the Potency result in experiment [1], in experiment [2], in experiment [3], in experiment [4], in experiment [5] and in experiment [6] was “inactive” throughout.
As for `CCN(CC)CCSC(=O)C(c1ccccc1)c1ccccc1`, in experiment [1], the Potency entry is “inactive”. In addition, the results for the Potency in experiment [2] and in experiment [3] were 5.49 µM (active) and 13.8 µM (active), respectively.
As for `CCN(CC)CCNC(=O)c1cc(Cl)c(N)cc1OC`, the Potency entry in experiment [1], in experiment [3], in experiment [4] and in experiment [5] was “inactive” in each case. The Potency in experiment [2] is 15.5 µM (active). Moreover, the outcome in experiment [7] was inactive.
`O=C1NS(=O)(=O)c2ccccc21`: the Potency result in experiment [1], in experiment [2] and in experiment [3] was “inactive” throughout.
Turning to `Cc1cc(CC(=O)O)n(C)c1C(=O)c1ccc(Cl)cc1`, the Potency result in experiment [1], in experiment [2] and in experiment [3] was “inactive” each time.
`C=Cc1c(C)c2cc3[nH]c(cc4nc(cc5nc(cc1[nH]2)C(C)=C5CCC(=O)O)C(CCC(=O)O)=C4C)c(C)c3C=C`: the Potency result in experiment [1], in experiment [2], in experiment [3] and in experiment [4] was “inactive” throughout. Also, the result in experiment [7] was inactive. The Potency in experiment [8] is 34.5 µM (active).
Take `C[C@H](NC(CCc1ccccc1)C(=O)O)C(=O)N1CCC[C@H]1C(=O)O` (some centres undefined): the Potency entry in experiment [1], in experiment [2], in experiment [3], in experiment [4], in experiment [5] and in experiment [6] was “inactive” in each case.
As to `CC(C)(C)C(=O)C(Oc1ccc(Cl)cc1)n1ccnc1` (centres undefined), the Potency result in experiment [1] was “inactive”. The Potency in experiment [2] is 17.4 µM (active); in experiment [3], 2.75 µM (active).
Take `CN(N=O)C(=O)N[C@@H]1[C@@H](O)[C@H](O)[C@@H](CO)O[C@@H]1O`: the Potency entry in experiment [1], in experiment [2], in experiment [3] and in experiment [5] was “inactive” throughout. For the same molecule, in experiment [7], the call was inactive.
Regarding `CS(=O)(=O)c1ccc([C@@H](O)[C@@H](CF)NC(=O)C(Cl)Cl)cc1`, the Potency result in experiment [1], in experiment [2] and in experiment [3] was “inactive” each time.
With `Nc1cc(=O)[nH]c(N)n1`, the Potency entry in experiment [1], in experiment [2], in experiment [3], in experiment [4], in experiment [5] and in experiment [6] was “inactive” throughout.
Take `CN1[C@@H]2CC(OC(=O)[C@H](CO)c3ccccc3)C[C@H]1[C@@H]1O[C@@H]12` (some centres undefined): the Potency result in experiment [1] is “inactive”.
On to `C[C@@H]1CC[C@@]2(OC1)O[C@H]1C[C@H]3[C@@H]4CC[C@H]5C[C@@H](O)CC[C@]5(C)[C@H]4CC(=O)[C@]3(C)[C@H]1[C@@H]2C`, for which, in experiment [1], the % pathology change, negative = correction was -10% [at 4.63 µM]. Besides, the activity change, negative = inhibition is 8.49% [at 4.83 µM] in experiment [2], 37% [at 4.83 µM] in experiment [7] and 5.2% [at 4.83 µM] in experiment [3]. Moreover, the activity change, negative = viability loss in experiment [5] is -10.8% [at 4.96 µM].
As for `O=C(O)[C@@H]1CSCN1`, the Potency result in experiment [1], in experiment [2], in experiment [3], in experiment [5] and in experiment [6] was “inactive” throughout. Also, in experiment [7], the call was inactive.
In the case of `Nc1ccc(S(=O)(=O)Nc2ccc(Cl)nn2)cc1`, the Potency entry in experiment [1] and in experiment [2] was “inactive” in each case.
`CN1CCC[C@@H]1Cc1c[nH]c2ccc(CCS(=O)(=O)c3ccccc3)cc12`: the Potency result in experiment [1], in experiment [4] and in experiment [5] was “inactive” each time. Besides, the Potency in experiment [2] and in experiment [3] was 13.8 µM (active) each time.
As to `O=c1[nH]c(=O)c2[nH]c(=O)[nH]c2[nH]1`, the % pathology change, negative = correction in experiment [1] was 7.44% [at 9.22 µM]. Besides, the activity change, negative = inhibition in experiment [2] was 4.14% [at 11.5 µM]; in experiment [3] it was 8.18% [at 11.5 µM].
Regarding `NC(N)=NCCC[C@H](N)C(=O)O`, in experiment [1], the % pathology change, negative = correction was 17.5% [at 4.63 µM]. Besides, the values for the activity change, negative = inhibition in experiment [2] and in experiment [3] were 2.59% [at 4.83 µM] and -6.78% [at 4.83 µM], respectively. Also, in experiment [4], the Potency entry was “inactive”. Besides, the outcome in experiment [5] was “inactive [at 4.96 µM]”.
As for `Cc1cc2c(cc1S(N)(=O)=O)S(=O)(=O)CCC2`, the Potency entry in experiment [1], in experiment [2], in experiment [3], in experiment [5] and in experiment [6] was “inactive” each time. For the same molecule, the call in experiment [7] was inactive.
Consider `c1ccc2c(CC3=NCCN3)cccc2c1`, for which the Potency entry in experiment [1], in experiment [3] and in experiment [5] was “inactive” each time. Moreover, the Potency in experiment [2] was 15.5 µM (active). Moreover, the molecule was classed as inactive in experiment [7].
As for `OCC(O)CN1CCN(c2ccccc2)CC1` (centres undefined), the Potency result in experiment [1], in experiment [2], in experiment [3], in experiment [5] and in experiment [6] was “inactive” in each case. Also, the molecule was called inactive in experiment [7].
On to `[Cl][In]([Cl])[Cl]`, for which the Potency entry in experiment [1], in experiment [2] and in experiment [3] was “inactive” in each case. Besides, in experiment [7], the result was inactive. The results for the Potency in experiment [8] and in experiment [5] were 4.91 µM (active) and 24.3 µM (active), respectively.
As to `NC(=O)N/N=C/c1ccc([N+](=O)[O-])o1`, the Potency entry in experiment [1] and in experiment [3] was “inactive” in each case. Moreover, the Potency in experiment [2] is 13.4 µM (active).
For `CCCCc1ncc(/C=C(\Cc2cccs2)C(=O)O)n1Cc1ccc(C(=O)O)cc1`, the Potency entry in experiment [1], in experiment [2], in experiment [3], in experiment [4], in experiment [5] and in experiment [6] was “inactive” throughout.
Consider `CN(C)CCN(Cc1ccccc1)c1ccccn1`, for which the Potency entry in experiment [1] and in experiment [3] was “inactive” each time. Also, in experiment [2], the Potency is 0.174 µM (active).
`C[C@H](N)[C@H](O)c1cccc(O)c1`: the Potency result in experiment [1], in experiment [2], in experiment [5] and in experiment [6] was “inactive” throughout. In addition, the outcome in experiment [7] was inactive.
As for `CC(=O)NC(Cc1ccccc1)C(=O)O` (centres undefined), the Potency result in experiment [1], in experiment [2], in experiment [3], in experiment [5] and in experiment [6] was “inactive” throughout. Besides, in experiment [7], the call was inactive.
For the molecule `CC(C)C(=O)c1c(C(C)C)nn2ccccc12`, the Potency entry in experiment [1], in experiment [2], in experiment [3], in experiment [4], in experiment [5] and in experiment [6] was “inactive” each time.
In the case of `CN(C)CC[C@@H](c1ccc(Cl)cc1)c1ccccn1`, the Potency entry in experiment [1], in experiment [3], in experiment [4] and in experiment [5] was “inactive” in each case. The Potency in experiment [2] was 9.52 µM (active).
Turning to `C[C@@H]1C[C@H]2[C@@H]3C[C@H](F)C4=CC(=O)C=C[C@]4(C)[C@@]3(F)[C@@H](O)C[C@]2(C)[C@@]1(O)C(=O)CO`, in experiment [1], the Potency entry is “inactive”.
As for `CCCCOC(=O)c1ccc(O)cc1`, the Potency result in experiment [1] was “inactive”.
Regarding `OCC(CO)N[C@H]1C[C@](O)(CO)[C@@H](O)[C@H](O)[C@H]1O`, the Potency entry in experiment [1], in experiment [2], in experiment [3] and in experiment [5] was “inactive” throughout.
